# Measurements from the supplement of paper PMC8728848.
# Shown is part of a subset that was picked to be rich in the strongest signals.
# B1: Erv41-EDTA (Saccharomyces cerevisiae), Q04651 (protein)
# chain: MKFLVNVALVFMVVYISYIYAAAPEHHHHHHDYDIPTTENLYFQGAMGYIDQQYVVDSQVRDTVQINMDIYVNTKCDWLQINVRDQTMDRKLVLEELQLEEMPFFIPYDTKVNDINEIITPELDEILGEAIPAEFREKLDTRSFFDESDPNKAHLPEFNGCHVFGSIPVNRVSGELQITAKSLGYVASRKAPLEELKFNHVINEFSFGDFYPYIDNPLDNTAQFNQDEPLTTYVYYTSVVPTLFKKLGAEVDTNQYSVNDYRYLYKDVAAKGDKMPGIFFKYNFEPLSIVVSDVRL
# Assays:
# Assay in all cases: glycan array binding signal (z-score within array); higher = stronger binding
# Settings in all cases: glycan notation: IUPAC condensed, linker removed
# [1] = biological target: Fuc(a1-2)Gal(b1-3)GlcNAc(b1-2)Man(a1-3)[Fuc(a1-2)Gal(b1-3)GlcNAc(b1-2)Man(a1-6)]Man(b1-4)GlcNAc(b1-4)GlcNAc
# In short: (§1)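 The Consortium for Functional Glycomics database supplied 3228 glycan arrays, of which those lacking an available protein sequence were dropped. The binding signal, a within-array Z-score, was averaged across arrays of the same protein sequence and across linkers. Negative scores can be read as non-binding.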
# [2] = biological target: Fuc(a1-2)Gal(b1-3)GlcNAc(b1-3)[Fuc(a1-2)Gal(b1-3)GlcNAc(b1-6)]GalNAc
# In short: as §1
# [3] = biological target: Fuc(a1-2)Gal(b1-4)GlcNAc(b1-3)Gal(b1-4)GlcNAc
# In short: as §1
# [4] = biological target: Fuc(a1-2)Gal(b1-4)GlcNAc6S
# In short: as §1
# [5] = biological target: Fuc(a1-2)Gal3S(b1-4)GlcNAc
# In short: as §1
# [6] = biological target: Fuc(a1-2)[Gal(a1-3)]Gal(b1-3)GalNAc(b1-3)Gal(a1-4)Gal(b1-4)Glc
# In short: as §1
# [7] = biological target: Fuc(a1-2)[Gal(a1-3)]Gal(b1-3)GlcNAc(b1-2)Man(a1-3)[Fuc(a1-2)[Gal(a1-3)]Gal(b1-3)GlcNAc(b1-2)Man(a1-6)]Man(b1-4)GlcNAc(b1-4)[Fuc(a1-6)]GlcNAc
# In short: as §1
# [8] = biological target: Fuc(a1-2)[GalNAc(a1-3)]Gal(b1-4)GlcNAc(b1-3)Gal(b1-4)GlcNAc(b1-3)Gal(b1-4)GlcNAc
# In short: as §1
# [9] = biological target: Fuc(a1-3)[Gal3S(b1-4)]Glc
# In short: as §1
# [10] = biological target: Gal(a1-3)Gal(b1-3)[Fuc(a1-4)]GlcNAc(b1-2)Man(a1-3)[Gal(a1-3)Gal(b1-3)[Fuc(a1-4)]GlcNAc(b1-2)Man(a1-6)]Man(b1-4)GlcNAc(b1-4)GlcNAc
# In short: as §1
# [11] = biological target: Gal(a1-3)Gal(b1-4)[Fuc(a1-3)]GlcNAc
# In short: as §1
# [12] = biological target: Gal(a1-3)Gal(b1-4)[Fuc(a1-3)]GlcNAc(b1-2)Man(a1-3)[Gal(a1-3)Gal(b1-4)[Fuc(a1-3)]GlcNAc(b1-2)Man(a1-6)]Man(b1-4)GlcNAc(b1-4)GlcNAc
# In short: as §1
# [13] = biological target: Gal(b1-3)GalNAc(b1-3)Gal(a1-4)Gal(b1-4)Glc
# In short: as §1
# [14] = biological target: Gal(b1-3)GlcNAc(b1-3)Gal(b1-4)GlcNAc(b1-3)Gal(b1-4)GlcNAc(b1-2)[Gal(b1-3)GlcNAc(b1-3)Gal(b1-4)GlcNAc(b1-3)Gal(b1-4)GlcNAc(b1-6)]Man(a1-6)[Gal(b1-3)GlcNAc(b1-3)Gal(b1-4)GlcNAc(b1-3)Gal(b1-4)GlcNAc(b1-2)Man(a1-3)]Man(b1-4)GlcNAc(b1-4)[Fuc(a1-6)]GlcNAc
# In short: as §1
# [15] = biological target: Gal(b1-4)GlcNAc(b1-2)Man(a1-6)Man(b1-4)GlcNAc(b1-4)GlcNAc
# In short: as §1
# [16] = biological target: Gal(b1-4)GlcNAc(b1-3)Gal(b1-4)GlcNAc(b1-3)Gal(b1-4)GlcNAc(b1-2)Man(a1-3)[Gal(b1-4)GlcNAc(b1-3)Gal(b1-4)GlcNAc(b1-3)Gal(b1-4)GlcNAc(b1-2)Man(a1-6)]Man(b1-4)GlcNAc(b1-4)[Fuc(a1-6)]GlcNAc
# In short: as §1
# [17] = biological target: Gal(b1-4)GlcNAc(b1-3)Gal(b1-4)GlcNAc(b1-3)Gal(b1-4)GlcNAc(b1-2)[Gal(b1-4)GlcNAc(b1-3)Gal(b1-4)GlcNAc(b1-3)Gal(b1-4)GlcNAc(b1-6)]Man(a1-6)[Gal(b1-4)GlcNAc(b1-3)Gal(b1-4)GlcNAc(b1-3)Gal(b1-4)GlcNAc(b1-2)Man(a1-3)]Man(b1-4)GlcNAc(b1-4)[Fuc(a1-6)]GlcNAc
# In short: as §1
# [18] = biological target: Gal(b1-4)GlcNAc(b1-3)Gal(b1-4)GlcNAc(b1-3)Gal(b1-4)GlcNAc(b1-3)Gal(b1-4)GlcNAc(b1-2)Man(a1-3)[Gal(b1-4)GlcNAc(b1-3)Gal(b1-4)GlcNAc(b1-3)Gal(b1-4)GlcNAc(b1-3)Gal(b1-4)GlcNAc(b1-2)Man(a1-6)]Man(b1-4)GlcNAc(b1-4)[Fuc(a1-6)]GlcNAc
# In short: as §1
# [19] = biological target: Gal(b1-4)GlcNAc(b1-3)Gal(b1-4)GlcNAc(b1-3)Gal(b1-4)GlcNAc(b1-3)Gal(b1-4)GlcNAc(b1-2)[Gal(b1-4)GlcNAc(b1-3)Gal(b1-4)GlcNAc(b1-3)Gal(b1-4)GlcNAc(b1-3)Gal(b1-4)GlcNAc(b1-6)]Man(a1-6)[Gal(b1-4)GlcNAc(b1-3)Gal(b1-4)GlcNAc(b1-3)Gal(b1-4)GlcNAc(b1-3)Gal(b1-4)GlcNAc(b1-2)Man(a1-3)]Man(b1-4)GlcNAc(b1-4)[Fuc(a1-6)]GlcNAc
# In short: as §1
# [20] = biological target: Gal(b1-4)GlcNAc(b1-3)Gal(b1-4)GlcNAc(b1-3)Gal(b1-4)GlcNAc(b1-3)Gal(b1-4)GlcNAc(b1-3)Gal(b1-4)GlcNAc(b1-2)Man(a1-3)[Gal(b1-4)GlcNAc(b1-3)Gal(b1-4)GlcNAc(b1-3)Gal(b1-4)GlcNAc(b1-3)Gal(b1-4)GlcNAc(b1-3)Gal(b1-4)GlcNAc(b1-2)Man(a1-6)]Man(b1-4)GlcNAc(b1-4)[Fuc(a1-6)]GlcNAc
# In short: as §1
# [21] = biological target: Gal(b1-4)GlcNAc(b1-3)Gal(b1-4)GlcNAc(b1-3)[Gal(b1-4)GlcNAc(b1-3)Gal(b1-4)GlcNAc(b1-6)]GalNAc
# In short: as §1
# [22] = biological target: Gal(b1-4)GlcNAc(b1-6)GalNAc
# In short: as §1
# Gal3S(b1-3)GalNAc = biological target: Gal3S(b1-3)GalNAc
# In short: as §1
# Gal6S(b1-4)GlcNAc6S = biological target: Gal6S(b1-4)GlcNAc6S
# In short: as §1
# [23] = biological target: GalNAc(b1-4)GlcNAc(b1-3)GalNAc(b1-4)GlcNAc
# In short: as §1
# GlcA(b1-3)GlcNAc = biological target: GlcA(b1-3)GlcNAc
# In short: as §1
binder,measurement,setting,value
B1,glycan array binding signal (z-score),[1],0.618
same,glycan array binding signal (z-score),[2],2.18
same,glycan array binding signal (z-score),[3],-0.317
same,glycan array binding signal (z-score),[4],0.642
same,glycan array binding signal (z-score),[5],-0.093
same,glycan array binding signal (z-score),[6],-0.396
same,glycan array binding signal (z-score),[7],0.605
same,glycan array binding signal (z-score),[8],0.784
same,glycan array binding signal (z-score),[9],-0.042
same,glycan array binding signal (z-score),[10],-0.414
same,glycan array binding signal (z-score),[11],-0.74
same,glycan array binding signal (z-score),[12],2.1
same,glycan array binding signal (z-score),[13],1.08
same,glycan array binding signal (z-score),[14],1.31
same,glycan array binding signal (z-score),[15],-0.604
same,glycan array binding signal (z-score),[16],1.64
same,glycan array binding signal (z-score),[17],2.65
same,glycan array binding signal (z-score),[18],2.2
same,glycan array binding signal (z-score),[19],2.63
same,glycan array binding signal (z-score),[20],3.41
same,glycan array binding signal (z-score),[21],1.32
same,glycan array binding signal (z-score),[22],1.98
same,glycan array binding signal (z-score),Gal3S(b1-3)GalNAc,0.809
same,glycan array binding signal (z-score),Gal6S(b1-4)GlcNAc6S,-0.128
same,glycan array binding signal (z-score),[23],-0.339
same,glycan array binding signal (z-score),GlcA(b1-3)GlcNAc,-0.217
